Here are results for three molecules from PubChem BioAssay.

The term viability denotes a read-out of living cells in per cent, often relative to untreated cells.

Assay [1] is described as follows: viability loss with induced miR-34 in A549 – imaging, A549 dox-inducible miR-34, nuclei and caspase counts, primary screen (AID 1347080). As to conditions: A549 miR-34 inducible, Hoechst nuclei count, 48 h.
Assay [2] can be described thus: MELAS cybrid and Rieske KO viability enhancers – cell-based, MELAS cybrids, Rieske KO mouse fibroblasts, CellTiter-Glo, primary screen (AID 1508586;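 active means mean z-score across replicates of 1.96 or higher in either the MELAS or the Rieske mutant cell line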;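 further: z relative to plate mean and SD of compound and empty wells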). As to conditions: low glucose. A general note: ATP-based viability assays read luminescence as a measure of living cells.
A short description of assay [3]: galactose survival enhancers in mitochondrial complex I cybrids – cell-based, galactose medium, ATP luminescence, primary screen (AID 1645843;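 active means z-score of at least 1.8 in each of two replicates, scored against plate mean and spread of sample wells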;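 further: positive z means more ATP and so rescue of galactose-driven cybrid death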). As to conditions: complex I mutant cybrid cells, 72 h, stronger effect = higher value.
A short description of assay [4]: P. berghei load reduction in hepatocytes – cell-based, HepG2, luciferase luminescence, HepG2 viability, primary screen (AID 624349; in the data active means parasite load remaining mostly below about 12%, no sharp cut-off; inactive means mostly above about 10%;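 further: 100% = mean of DMSO negative control wells on the same plate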). As to conditions: P. berghei liver stage in HepG2, luciferase luminescence, concentration not given here; parasite load remaining: stronger effect = lower value; viability: measured here: HepG2 viability without parasites.
The mark [5] stands for this setting: stronger effect = lower value, cell number ratio, induced over uninduced.
Setting [6] is: measured here: relative caspase fold change +Dox/-Dox.
The mark [7] stands for this setting: measured here: total cells with miR-34 induction, stronger effect = lower value.
[8] abbreviates: measured here: total cells without miR-34 induction.
Where [9] appears, read: MELAS cybrid survival, CellTiter-Glo 48 h, stronger effect = higher value.
[10] abbreviates: Rieske KO mouse fibroblast survival, CellTiter-Glo 72 h.

Calls of active or inactive are those of the source.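 How the source made its calls, unless noted: active means compounds whose cell count with miR-34 switched on is under 0.7 times the count with it off; inactive means the rest.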

Consider `CN(Cc1cnc2ccccc2n1)C(=O)Nc1n[nH]c(-c2ccco2)n1`, for which the results for the fold change in assay [1] (setting [5]) and in assay [1] (setting [6]) were 0.886 (inactive) and 0.927, respectively. Also, the cell count came out at 8010 in assay [1] (setting [7]) and 9030 in assay [1] (setting [8]). For the same molecule, the z-score in assay [2] (setting [9]) was -0.974; in assay [2] (setting [10]), 3.4; in assay [3], 0.175 (inactive).
Turning to `COCC1CCCN(Cc2cccc(-c3nc(-c4cccnc4)cc(=O)[nH]3)c2)C1` (configuration not stated), the results for the fold change in assay [1] (setting [5]) and in assay [1] (setting [6]) were 0.935 (inactive) and 1.11, respectively. Also, the results for the cell count in assay [1] (setting [7]) and in assay [1] (setting [8]) were 8420 and 9010, respectively. Besides, the values for the z-score in assay [2] (setting [9]), in assay [2] (setting [10]) and in assay [3] were -0.479 (inactive), 0.644 and 0.175 (inactive), respectively.
Consider `NC[C@H]1O[C@H](O[C@H]2[C@H](O)[C@@H](O[C@H]3O[C@H](CO)[C@@H](O)[C@H](N)[C@H]3O)[C@H](N)C[C@@H]2N)[C@H](O)[C@@H](O)[C@@H]1O`, for which the parasite load remaining in assay [4] is 178% (inactive). Besides, in assay [4], the viability was 108%. For the same molecule, the fold change in assay [1] (setting [5]) was 0.854 (inactive); in assay [1] (setting [6]), 1.26. In addition, the cell count in assay [1] (setting [7]) turned out to be 8420; in assay [1] (setting [8]) it was 9860. For the same molecule, the figures for the z-score in assay [2] (setting [9]) and in assay [2] (setting [10]) were -0.387 (inactive) and -0.145, respectively.
